Records with an inconclusive call do not appear. Activity calls are given as the source filed them. Calls follow the shape of the dose curve; as a rule, active = well fitted inhibition curve with a large enough effect; inconclusive = small, poorly fitted or top-dose-only effect; inactive = flat fitted curve, though single readings scatter.
Legend:
Assay in all cases: qHTS profiling for inhibitors of Plasmodium falciparum proliferation (AID 504749); also: nearly all actives have a fitted effect of over 60% in size
Conditions in all cases: P. falciparum in erythrocytes, SYBR Green DNA, 72 h; series mostly up to 28.7 µM
DFO2036 = tested on: DFO2036
Method in brief: (§1)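 Each compound contacts P. falciparum-infected red blood cells for 72 h at 37 C; lysis buffer (Tris, EDTA, saponin, Triton X, SYBR Green I) is added and fluorescence measured next morning; values normalized to controls.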

DIV14 = tested on: DIV14
Method in brief: as §1

DIV17 = tested on: DIV17
Method in brief: as §1

DIV30 = tested on: DIV30
Method in brief: as §1

Dd2 = tested on: Dd2
Method in brief: as §1

ECU = tested on: ECU
Method in brief: as §1

FAB9 = tested on: FAB9
Method in brief: as §1

GB4 = tested on: GB4
Method in brief: as §1

HB3 = tested on: HB3
Method in brief: as §1

ICS = tested on: ICS
Method in brief: as §1

Measured: Potency

OCc1ccccc1O
inactive: DFO2036 | DIV14 | DIV17 | DIV30 | Dd2 | ECU | FAB9 | GB4 | HB3 | ICS

CCN1CCCC1=O
inactive: DFO2036 | DIV14 | DIV17 | DIV30 | Dd2 | ECU | FAB9 | GB4 | HB3 | ICS

COC(=O)[C@@H]1CC2=CC(=O)CC[C@]2(C)[C@@]23O[C@@H]2C[C@@]2(C)[C@@H](CC[C@@]24CCC(=O)O4)[C@H]13
inactive: DFO2036 | DIV14 | DIV17 | DIV30 | Dd2 | ECU | FAB9 | GB4 | HB3 | ICS

CC(=O)Oc1ccc(C(=C2CCCCC2)c2ccc(OC(C)=O)cc2)cc1
inactive: DFO2036 | DIV14 | DIV17 | DIV30 | Dd2 | ECU | FAB9 | GB4 | HB3 | ICS

Cc1c(F)c(N2CCNC(C)C2)cc2c1c(=O)c(C(=O)O)cn2C1CC1 (stereo not given)
inactive: DFO2036 | DIV14 | DIV17 | DIV30 | Dd2 | ECU | FAB9 | GB4 | HB3 | ICS

CCCn1c(=O)[nH]c(=O)c2[nH]cnc21
inactive: DFO2036 | DIV14 | DIV17 | DIV30 | Dd2 | ECU | FAB9 | GB4 | HB3 | ICS

CC1(C)CCC(NC(=O)[C@@H](N)CCC(=O)O)CC1
inactive: DFO2036 | DIV14 | DIV17 | DIV30 | Dd2 | ECU | FAB9 | GB4 | HB3 | ICS

O=C(OCCOCCO)c1ccccc1Nc1cccc(C(F)(F)F)c1
inactive: DFO2036 | DIV14 | DIV17 | DIV30 | Dd2 | ECU | FAB9 | GB4 | HB3 | ICS

CN1C(CCl)Nc2cc(Cl)c(S(N)(=O)=O)cc2S1(=O)=O (stereo not given)
inactive: DFO2036 | DIV14 | DIV17 | DIV30 | Dd2 | ECU | FAB9 | GB4 | HB3 | ICS

O=C(COc1ccc(Cl)cc1)N1CCN(Cc2ccc3c(c2)OCO3)CC1
inactive: DFO2036 | DIV14 | DIV17 | DIV30 | Dd2 | ECU | FAB9 | GB4 | HB3 | ICS

NCCCC[C@H](N[C@@H](CCc1ccccc1)C(=O)O)C(=O)N1CCC[C@H]1C(=O)O
inactive: DFO2036 | DIV14 | DIV17 | DIV30 | Dd2 | ECU | FAB9 | GB4 | HB3 | ICS

CC(C)(Oc1ccc(Cl)cc1)C(=O)O
inactive: DFO2036 | DIV14 | DIV17 | DIV30 | Dd2 | ECU | FAB9 | GB4 | HB3 | ICS

C1CCc2nnnn2CC1
inactive: DFO2036 | DIV14 | DIV17 | DIV30 | Dd2 | ECU | FAB9 | GB4 | HB3 | ICS

CC(C)(CO)[C@@H](O)C(=O)NCCCO
inactive: DFO2036 | DIV14 | DIV17 | DIV30 | Dd2 | ECU | FAB9 | GB4 | HB3 | ICS

C[C@H](O)C(=O)Nc1c(I)c(C(=O)NC(CO)CO)c(I)c(C(=O)NC(CO)CO)c1I
inactive: DFO2036 | DIV14 | DIV17 | DIV30 | Dd2 | ECU | FAB9 | GB4 | HB3 | ICS

CCCCCC=CCC=CCCCCCCCC(=O)OCC
inactive: DFO2036 | DIV14 | DIV17 | DIV30 | Dd2 | ECU | FAB9 | GB4 | HB3 | ICS

C[N+]1(CCCCC[N+]2(C)CCCC2)CCCC1
inactive: DFO2036 | DIV14 | DIV17 | DIV30 | Dd2 | ECU | FAB9 | GB4 | HB3 | ICS

Nc1ccc(C(=O)O)cc1
inactive: DFO2036 | DIV14 | DIV17 | DIV30 | Dd2 | ECU | FAB9 | GB4 | HB3 | ICS

O=C1c2ccccc2C(=O)C1c1ccccc1
inactive: DFO2036 | DIV14 | DIV17 | DIV30 | Dd2 | ECU | FAB9 | GB4 | HB3 | ICS

CCN(CC)C(=O)N1CCN(C)CC1
inactive: DFO2036 | DIV14 | DIV17 | DIV30 | Dd2 | ECU | FAB9 | GB4 | HB3 | ICS
